Experimental data reported in PubChem BioAssay AID651582 (Sanford-Burnham Center for Chemical Genomics, 2012).
The campaign covered roughly 230,000 compounds. About 1,500 (0.65%) were called active.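 How the source made its calls: active means pattern-corrected inhibition of lipid staining of at least 50% with the nuclear-stain viability signal not falling by more than 50%; inactive means the rest, inconclusive results apart.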 For the sample, actives were picked, then their nearest neighbours and some compounds at random.

Assay: inhibitors of triacylglycerol accumulation, primary screen, cell-based, uHTS, fluorescence, H9c2 (AID 651582);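 on inhibition: 0% = DMSO wells and 100% = triacsin C control wells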
Settings: H9c2 cells, Nile Red lipid (TAG) fluorescence, at 12.5 µM, cells loaded with 200 µM oleic acid; DAPI nuclei signal change (viability), lower = more cytotoxic: measured here: DAPI nuclei count viability; inhibition: stronger effect = higher value

| SMILES | DAPI nuclei signal change (viability), lower = more cytotoxic | inhibition |
| --- | --- | --- |
| COc1cc(/C=C2\Oc3ccc(C#Cc4ccc(O)cc4)cc3C2=O)cc(OC)c1 | -0.886% | 120% (active) |
| COc1ccc(NC(=O)c2cc(-c3ccc(C)cc3)on2)cc1 | 4.01% | -3.75% (inactive) |
| CCN1C[C@@H]2[C@@H]3C(=O)N(Cc4ccccc4)C(=O)[C@@H]3[C@](C)(C1=O)N2C(=O)c1ccc(C(C)(C)C)cc1 | -6.19% | 19.2% (inactive) |
| COc1ccc(OC)c(NC(=O)C2CCCN2S(=O)(=O)c2ccc3c(c2)CC(C)N3C(C)=O)c1 (stereo not given) | -10.6% | -4.08% (inactive) |
| CC(C)C[C@H](CO)Nc1nc(N(C)c2cccc(Cl)c2)c2ncn(C(C)C)c2n1 | -1.92% | -3.43% (inactive) |
| C=CCNC(=S)N/N=C/c1ccc(OCc2ccccc2)cc1 | 1.44% | 9.8% (inactive) |
| CN(Cc1c(F)cccc1Cl)C(=O)COC(=O)Cn1cnc2ccccc2c1=O | 0.959% | -10.1% (inactive) |
| C=CCC[C@@H](Cc1ccc(F)cc1)C(=O)OC[C@H](Cc1c[nH]c2ccccc12)NC(=O)[C@@H](CC=C)CC(=O)N(CCO)Cc1ccccc1 | -6.98% | 68% (active) |
| Cc1nc2c(OCC(=O)C(C)(C)C)cccn2c1N(C)Cc1cccs1 | 21.8% | -5.32% (inactive) |
| COc1ccc(-c2cc(NC=O)c3ncc(-c4cccc(C(=O)N(C)C)c4)n3c2)c(OC)c1 | -42.3% | 46% (inactive) |
| CC(C)(C)OC(=O)C[C@@H]1C/C=C\C[C@@H](CC(=O)NCCO)C(=O)N[C@H](Cc2c[nH]c3ccccc23)COC1=O | 3.2% | -15.4% (inactive) |
| COc1ccc(NC(=O)C2Cc3c(-c4ccc5c(c4)OCO5)ccnc3O2)cn1 (stereo not given) | -129% | 146% (inactive) |
| NC(=O)c1ccccc1N(Cc1ccccc1)S(=O)(=O)c1ccccc1 | -8.47% | 2.63% (inactive) |
| O=C(Nc1nc2ccc([N+](=O)[O-])cc2s1)c1ccncc1 | 12.5% | -10.5% (inactive) |
| O=C(CCl)N(Cc1cccc([N+](=O)[O-])c1)c1cccc(Cl)c1 | 0.0094% | 53.5% (active) |
| O=C(O)c1ccc(NN=CC2=C(N3CCOCC3)/C(=C/c3ccccc3)CC2)cc1 | 1.8% | 2.29% (inactive) |
| O=C(CCl)NNc1nc(-c2ccccc2)c2cc(Cl)ccc2n1 | -5.54% | 4.04% (inactive) |
| CC1C(=O)N(Cc2cn(CC3CCCCC3)nn2)CCS(=O)(=O)N1Cc1ccc(-c2cccc(N(C)C)c2)cc1 (stereo not given) | -0.553% | -17.1% (inactive) |
| O=C(Cc1cccc2ccccc12)Nc1ccc2oc(-c3ccccc3)nc2c1 | -5.68% | 55.2% (active) |
| COc1ccc(Oc2c(Cl)cnn(-c3ccccc3)c2=O)cc1 | 2.85% | -4.37% (inactive) |
| Cc1ccccc1OCC(=O)Nc1ccc2c(c1)ncn2C | 5.22% | 2.71% (inactive) |
| O=C(COC(=O)/C=C/c1ccc(Cl)cc1)NC1CCS(=O)(=O)C1 (stereo not given) | -1.68% | 1.31% (inactive) |
| COc1cccc(CNc2nc3cc(-c4csc5ccccc45)sc3c(=O)n2C)c1 | 4.67% | 6.4% (inactive) |
| COC(=O)Nc1nc2ccc(Sc3ccccc3)cc2[nH]1 | -43.5% | 58.7% (active) |
| CN(CC(=O)Nc1c(Cl)cccc1Cl)C(=O)CC1OC(=O)c2ccccc21 (stereo not given) | -7% | 2.91% (inactive) |

| SMILES | DAPI nuclei signal change (viability), lower = more cytotoxic | inhibition |
| --- | --- | --- |
| CCc1nc2ccc(C(=O)Nc3cccc(OC)c3)cn2c1N(CCC(C)C)CCN(C)C | 0.0295% | 33.9% (inactive) |
| Nc1nnc(SCC(=O)Nc2ccc3nc(SCC(=O)Nc4ccccc4)sc3c2)s1 | -9.1% | -21.4% (inactive) |
| COc1ccccc1-n1c(=S)[nH]c2c(sc(=S)n2-c2ccc(C)cc2C)c1=O | -48.2% | 65.4% (active) |
| Cc1ccc(OCC(=O)Nc2ccc(-c3nc4ncccc4o3)cc2)cc1 | 18.7% | 14% (inactive) |
| COc1ccc(CN2CCN(C(=O)c3cc(C4CC4)nn3-c3ccccc3)CC2)cc1F | -2% | 7.6% (inactive) |
| COc1cc(C(O)c2nc(-c3cnn(C)c3)cs2)ccc1F (stereo not given) | -5.42% | -0.779% (inactive) |
| CNc1cncc(-c2ccc(NS(C)(=O)=O)cc2)n1 | -24.4% | 24.8% (inactive) |
| CCCOC(=O)c1[nH]c2c(c1C)C(=O)CC(c1cccs1)C2 (stereo not given) | -13.9% | 64.7% (active) |
| CSc1nc2ccc(NC(=O)c3c(F)cccc3F)cc2s1 | 1.73% | -11.3% (inactive) |
| COc1ccc2sc(-c3ccc(S(C)(=O)=O)cc3)c(C#Cc3cncn3C)c2c1 | 54.1% | 93.5% (active) |
| CC(=O)c1cccc(-c2cnc3c(NC=O)cc(-c4cccc(C(=O)N(C)C)c4)cn23)c1 | -7.72% | 11.7% (inactive) |
| CN(C(=O)c1cccc(NC(=O)Cc2ccc(NC(=O)C3CCN(C(=O)C4CCCCC4)CC3)cc2)c1)C1CCC1 | -0.027% | -1.1% (inactive) |
| Cc1ccc(Cc2c(-c3ccccc3)nc3ccc(Cl)cn23)cc1 | 0.00442% | -0.293% (inactive) |
| COc1ccccc1C1C2=C(COC2=O)Nc2cc3c(cc21)OCO3 (stereo not given) | -19.2% | 58.6% (active) |
| O=C(Nc1ccc(C(=O)N2CCCCC2)cc1)c1cccc([N+](=O)[O-])c1 | 5.03% | 3.82% (inactive) |
| C=C1CCC(N(O)c2cc(C)on2)C(=C)CCC2C1CC2(C)C (stereo not given) | 2.7% | -2.19% (inactive) |
| O=C(NCc1nnnn1-c1ccc(Cl)cc1)c1ccc2c(c1)OCO2 | 1.1% | -6.02% (inactive) |
| O=C(C1Cc2ccccc2CN1C(=O)c1ccco1)N1CCN(c2ccccc2)CC1 (stereo not given) | 0.303% | 25.4% (inactive) |
| COc1ccc(CC(=O)Nc2ccc(-c3nnc(-c4ccc(C)cc4)o3)cc2)cc1 | 2.81% | 59.2% (active) |
| CC[C@]12c3[nH]c4ccc(OC)cc4c3CCN1C(=O)C(CC(=O)NCc1ccco1)C[C@@H]2C(=O)N1CCN(C(=O)C2CC2)CC1 (stereo not given in full) | -9.73% | 7.93% (inactive) |
| CN1CCN(c2ccc(NC(=O)COc3ccc(Cl)cc3Cl)cc2)CC1 | 3.32% | -1.69% (inactive) |
| Cc1cc(C)n(-c2cc(Oc3ccccc3)ncn2)n1 | 6.79% | -18.3% (inactive) |
| CCc1ccc(OCC(O)CN2CCN(CCO)CC2)cc1 (stereo not given) | 4.43% | -3.68% (inactive) |
| CCCC(=O)N1CCC1(C)C(=O)NS(=O)(=O)c1ccc(Cl)cc1 (stereo not given) | 2.06% | 6.55% (inactive) |
| COc1ccc2[nH]c3c(c2c1)CCN1C(=O)C(CC(=O)NCCCN(C)C)C[C@H](C(=O)N2CCOCC2)[C@@]31CCC1CCCC1 (stereo not given in full) | -19.4% | 31.2% (inactive) |

| SMILES | DAPI nuclei signal change (viability), lower = more cytotoxic | inhibition |
| --- | --- | --- |
| NC(=O)c1ncn([C@@H]2O[C@H](CN=C3NS(=O)(=O)c4ccccc43)[C@@H](O)[C@H]2O)n1 | -1.84% | 13.5% (inactive) |
| CCCn1c(N)c(C(=O)CSc2nnc(Cc3cccs3)n2C2CC2)c(=O)[nH]c1=O | -3.34% | 5.02% (inactive) |
| OCc1ccc(OCCCOc2cccc3cccnc23)cc1 | 12.3% | -32.6% (inactive) |
| COc1ccc(Cl)cc1NC(=O)CN(C)C(=O)c1cc(-c2cccs2)nn1-c1ccccc1 | 3.57% | 2.51% (inactive) |
| Nc1ccccc1SC(C[N+](=O)[O-])c1ccccc1 (stereo not given) | -46.5% | 63.9% (active) |
| COC(=O)c1ccc(C)c(NC(=O)Cn2c(C)csc2=O)c1 | 5.24% | -8.36% (inactive) |
| COc1cccc(NC(=O)c2cc(S(=O)(=O)N3CCc4ccccc43)cn2C)c1 | -2.57% | -1.15% (inactive) |
| CCNC(=O)C1(C)CCCN(C(=O)c2c(C)noc2C)C1 (stereo not given) | 4.88% | -5.1% (inactive) |
| COc1ccc(S(=O)(=O)N2CCCCC2c2cc(C(=O)NCc3ccc(F)cc3)no2)cc1 (stereo not given) | -7.14% | 11.8% (inactive) |
| Cc1ccc(OCCNC(=O)c2cccc(S(=O)(=O)N3CCN(Cc4ccccc4)CC3)c2)cc1 | 3.36% | -7.75% (inactive) |
| CN(C)C(=O)c1cccc(-c2cnc3c(NC=O)cc(-c4ccc(C(=O)N5CCOCC5)cc4)cn23)c1 | -40.1% | 52.5% (active) |
| CCc1nc2c(OCC(=O)C(C)(C)C)cccn2c1N(C)C(=O)c1ccccc1F | -14.1% | 14.9% (inactive) |
| Clc1ccc(N/N=C/c2cccs2)nn1 | 3.1% | -6.69% (inactive) |
| O=C1OCC2=C1C(c1ccc(Cl)cc1)c1cc3c(cc1O2)OCO3 (stereo not given) | 6.8% | 11% (inactive) |
| CN(C)CC(O)COc1ccc(C(C)(C)c2ccc(OCC(O)CN(C)C)cc2)cc1 (stereo not given) | 20% | 50.5% (active) |
| Cc1cs/c(=N\N=C\c2ccc(O)cc2)n1Cc1ccco1 | -3.51% | -2.08% (inactive) |
| c1ccc2cc3c(NCCN4CCOCC4)ccnc3cc2c1 | 65.1% | 70.1% (active) |
| CC(=O)c1cccc(-c2cnc3c(NC=O)cc(-c4ccc(N(C)C)cc4)cn23)c1 | -34.1% | 25.5% (inactive) |
| COc1ccc(-c2ccc3c(c2)C2CC3CCN2CCC#N)cc1 (stereo not given) | 3.73% | -6.07% (inactive) |
| Cc1onc(NC(=O)c2ccc([N+](=O)[O-])o2)c1Br | -38.7% | 59.1% (active) |
| COc1cc(NC(=O)c2cc(-c3ccc(F)cc3OC(C)C)n[nH]2)cc(OC)c1OC | -6.58% | 5.57% (inactive) |
| O=C(COC(=O)c1ccc(F)cc1)NCC1COc2ccccc2O1 (stereo not given) | -0.149% | 4.29% (inactive) |
| Cc1ccc(C)c(S(=O)(=O)N(C)c2ccc(OC(=O)C3CCN(C(=O)c4ccc(F)cc4)CC3)cc2)c1 | 0.336% | -28% (inactive) |
| COc1ccccc1-c1nn(Cc2ccccc2)cc1C(=O)N1CCN(c2ncccn2)CC1 | -19.5% | 12.4% (inactive) |
| CCN(c1ccccc1)S(=O)(=O)c1ccc(C(=O)Nc2ccccc2OC)cc1 | 2.43% | 4.73% (inactive) |
